Data: PubChem BioAssay AID1159580 (chemical genetic matrix, 2015)
Several values for one entry are separate records, joined by “and”; a condition that tells them apart may be missing. Equal values may be shown once. Out of some 5,500 compounds screened, about 2,000 (36%) were called active. Inconclusive results (about 18%) are left out. Rule as the data show it: active = normalized growth mostly below about 0.91 (no sharp cut-off); inconclusive = no clear call, values can overlap the other calls; inactive = mostly above about 0.92. This is one part of the list.

Assay: chemical genetic growth profiling, strain panel (AID 1159580);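 also: tested at 20 µM; growth read once vehicle control cultures reached saturation at 30 °C; 1 = growth at the plate median or of vehicle wells; lower values mean less growth of the strain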
Conditions: S. cerevisiae deletion strains, growth OD

Measured: normalized growth

CN1C(=O)CCS(=O)(=O)C1c1ccc(Cl)cc1 (stereo unspecified)
inactive: locus YAL013W, strain DEP1, active compounds read low 1.01 | locus YAL021C, strain ccr4, active compounds read low 0.981 | locus YAL026C, strain drs2, active compounds read low 0.982 | locus YAL030W, strain snc1, active compounds read low 0.992 | locus YAL040C, strain CLN3, active compounds read low 1.03 | locus YBL061C, strain skt5, active compounds read low 1 | locus YBR009C, strain hhf1, active compounds read low 0.953 | locus YBR021W, strain FUR4, active compounds read low 1.02 | locus YBR023C, strain chs3, active compounds read low 0.995 | locus YBR171W, strain sec66, active compounds read low 0.988 | locus YBR229C, strain ROT2, active compounds read low 1.01 | locus YBR231C, strain swc5, active compounds read low 0.965 | locus YBR279W, strain paf1, active compounds read low 0.99 | locus YCL011C, strain gbp2, active compounds read low 1.01 | locus YCL016C, strain dcc1, active compounds read low 1.01 | locus YCL029C, strain bik1, active compounds read low 1.02 | locus YCL061C, strain MRC1 (second series), active compounds read low 0.999 | locus YCL061C, strain MRC1, active compounds read low 0.99 | locus YCL069W, strain vba3, active compounds read low 0.949 | locus YCR088W, strain abp1, active compounds read low 0.982 | locus YDL005C, strain med2, active compounds read low 0.991 | locus YDL035C, strain GPR1, active compounds read low 1.02 | locus YDL040C, strain nat1, active compounds read low 0.973 | locus YDL074C, strain BRE1, active compounds read low 1.04 | locus YDL101C, strain DUN1, active compounds read low 1.02 | locus YDL134C, strain PPH21, active compounds read low 1.01 | locus YDL185W, strain tfp1, active compounds read low 1.03 | locus YDL192W, strain arf1, active compounds read low 1.01 | locus YDR001C, strain nth1, active compounds read low 0.976 | locus YDR069C, strain doa4, active compounds read low 0.971 | locus YDR101C, strain arx1, active compounds read low 1.01 | locus YDR137W, strain rgp1, active compounds read low 0.993 | locus YDR150W, strain NUM1, active compounds read low 1.01 and 1 | locus YDR159W, strain sac3, active compounds read low 0.883 | locus YDR162C, strain NBP2, active compounds read low 1.02 | locus YDR195W, strain ref2 0.956 | locus YDR297W, strain sur2, active compounds read low 0.983 | locus YDR318W, strain mcm21, active compounds read low 1.01 | locus YDR334W, strain swr1, active compounds read low 0.951 | locus YDR335W, strain msn5, active compounds read low 0.972 | locus YDR363W, strain ESC2, active compounds read low 1.03 | locus YDR388W, active compounds read low 1.01 | locus YDR392W, strain spt3, active compounds read low 0.939 | locus YDR502C, strain sam2, active compounds read low 1.01 | locus YEL003W, strain gim4, active compounds read low 0.982 | locus YEL037C, strain rad23, active compounds read low 0.982 | locus YEL061C, strain CIN8 (second series), active compounds read low 0.995 | locus YEL061C, strain CIN8, active compounds read low 1.01 | locus YER002W, strain NOP16, active compounds read low 1.01 | locus YER015W, strain faa2, active compounds read low 0.985 | locus YER016W, strain bim1, active compounds read low 1.03 | locus YER110C, active compounds read low 1.01 | locus YER111C, strain swi4, active compounds read low 0.996 | locus YER155C, strain BEM2 (second series), active compounds read low 1 | locus YER155C, strain BEM2, active compounds read low 1.01 | locus YER167W, strain BCK2, active compounds read low 1.01 | locus YFR010W, strain ubp6, active compounds read low 0.954 | locus YGL078C, strain dbp3, active compounds read low 0.998 | locus YGL086W, strain mad1, active compounds read low 1.01 | locus YGL167C, strain pmr1, active compounds read low 0.963 | locus YGL173C, strain kem1, active compounds read low 0.953 | locus YGL227W, strain vid30, active compounds read low 0.98 | locus YGL240W, strain doc1, active compounds read low 0.963 | locus YGL248W, strain PDE1, active compounds read low 1.01 | locus YGL253W, strain hxk2, active compounds read low 0.995 | locus YGR078C, strain PAC10, active compounds read low 1.02 | locus YGR135W, strain pre9, active compounds read low 1.01 | locus YGR229C, strain SMI1, active compounds read low 1.03 | locus YGR252W, strain gcn5, active compounds read low 1.01 | locus YHR013C, strain ard1, active compounds read low 0.982 | locus YHR027C, strain rpn1, active compounds read low 0.98 | locus YHR030C, strain SLT2, active compounds read low 1.01 and 0.973 | locus YHR079C, strain IRE1 (second series), active compounds read low 1.02 | locus YHR079C, strain IRE1, active compounds read low 0.97 | locus YHR094C, strain hxt1, active compounds read low 1.01 | locus YHR129C, strain ARP1, active compounds read low 1.01 | locus YHR142W, strain chs7, active compounds read low 0.975 | locus YHR200W, strain rpn10, active compounds read low 1.01 | locus YIL066C, strain RNR3, active compounds read low 1.02 | locus YIL073C, strain SPO22, active compounds read low 1.05 | locus YIL125W, strain kgd1, active compounds read low 1.01 | locus YIR030C, strain dcg1, active compounds read low 1.01 | locus YJL092W, strain hpr5, active compounds read low 0.997 | locus YJL095W, strain BCK1 (second series), active compounds read low 0.977 | locus YJL095W, strain BCK1, active compounds read low 1.04 and 0.994 | locus YJL115W, strain asf1, active compounds read low 0.967 | locus YJL129C, strain trk1, active compounds read low 0.994 | locus YJL134W, strain LCB3, active compounds read low 1.01 | locus YJL154C, strain vps35, active compounds read low 0.989 | locus YJL164C, strain tpk1, active compounds read low 0.997 | locus YJL166W, strain qcr8, active compounds read low 0.943 | locus YJL168C, strain set2, active compounds read low 1.01 | locus YJL187C, strain SWE1 (second series), active compounds read low 1.03 | locus YJL187C, strain SWE1, active compounds read low 0.994 | locus YJR043C, strain POL32, active compounds read low 1.02 | locus YJR066W, strain TOR1, active compounds read low 0.885
